Our source for the Potency and activity change, negative = inhibition values is PubChem BioAssay (NCATS).

Inconclusive results are not listed. Active and inactive are the calls of the source. Calls come from the whole dose curve.

A short description of the experiment: Primary qHTS to identify inhibitors of SARS-CoV-2 cell entry (AID 1645846). Note: nearly all actives have a fitted effect of over 45% in size. Particulars: SARS-CoV-2 pseudovirus cell entry assay, luminescence; activity change, negative = inhibition: at 57.1 µM (top of the series) unless noted; series mostly up to 57.1 µM. Summed up:
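Entry measured by luciferase signal 48 h after adding SARS-CoV-2-S pseudotyped MLV particles to HEK293-ACE2 cells preincubated 1 h with compounds. Normalisation: bald particles and spike particles.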
(In general: In qHTS, concentration-response curves come from the screen itself.)
`NCC1CCC(C(=O)O)CC1` (stereo not drawn): the Potency entry is “inactive”. Regarding `O=C(O)C(O)Cc1ccc(O)c(O)c1` (stereo not drawn), the activity change, negative = inhibition is -13% [at 114 µM]. On the same count and under the same terms, under `CC(/C=C/C=C(\C)C(=O)O[C@@H]1O[C@H](CO[C@@H]2O[C@H](CO)[C@@H](O)[C@H](O)[C@H]2O)[C@@H](O)[C@H](O)[C@H]1O)=C\C=C\C=C(C)\C=C\C=C(/C)C(=O)O[C@@H]1O[C@H](CO[C@@H]2O[C@H](CO)[C@@H](O)[C@H](O)[C@H]2O)[C@@H](O)[C@H](O)[C@H]1O` stands -12.5%. As for `O=c1cc(-c2ccccc2)oc2cc(O)c(O)c(O)c12`, the Potency entry was “inactive”. Regarding `O=C(Nc1c(Cl)cncc1Cl)c1ccc(OC(F)F)c(OCC2CC2)c1`, the activity change, negative = inhibition is -7.18%. For `CN1C2CCC1CC(OC(=O)C(CO)c1ccccc1)C2` (stereo not drawn), the activity change, negative = inhibition was -16.5%. Still for that read-out and setting: in the case of `CC(CC=O)CCCC(C)(C)O` (stereo not drawn) it was -11.7%; in that of `Cc1cc(O)c2c(c1)O[C@@]1(C)CC[C@H]3C(C)(C)CCCC34CO[C@@H]2[C@H]41` (stereo partly drawn), -25.2%.
